DT40 TDP1 no CPT: qHTS for Inhibitors of human tyrosyl-DNA phosphodiesterase 1 (TDP1): qHTS in cells in absence of CPT; actives 15% (n = 420,000); Potency, µM (top dose mostly 46.2 µM), for inactives: at the highest dose activity change, negative = growth inhibition, hits mostly inhibitors; DT40 Tdp1-/- hTDP1 cells, no CPT, ATP luminescence, 48 h; note: potency is the fitted concentration of half-maximal effect; nearly all actives have a fitted effect of over 55% in size
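Chicken DT40 Tdp1-/- cells complemented with human TDP1, screened without camptothecin (DMSO vehicle only), 400 cells/well. Compounds pin-transferred, cells incubated at 37 °C for at least 48 hr. Growth read as ATP-dependent luminescence (CellTiter-Glo, 30 min at RT).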
IL-1B inflam inh: blocks inflammasome-driven IL-1 beta release; AID 743279; activity change, % at 57.5 µM; actives 4.7% (n = 360,000); THP-1 LPS/ATP IL-1B secretion, AlphaLISA, 16 h; stronger effect = lower value; in the data active = activity change below about -50%; inconclusive = mostly about -30% to -49%
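THP-1 cells pretreated 1 hr with compounds (up to 57.5 uM final), then stimulated with LPS (250 ng/mL final) plus ATP (1.25 mM final); secreted IL-1B measured by AlphaLISA after 16 hr, decreased signal indicating inhibition.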
RORgamma inh: ROR gamma (mouse) transcription inhibition; Drosophila S2 Gal4-RORgamma UAS-luciferase reporter, 20 h; Potency, µM (series often up to 53.6 µM), for inactives: top-dose activity change, negative = inhibition, usual class: inhibitors; actives 5.4% (n = 310,000); note: potency is the fitted concentration of half-maximal effect; nearly all actives have a fitted effect of over 60% in size
Target sequence (P51450 whole entry, looked up, the tested form may be a part): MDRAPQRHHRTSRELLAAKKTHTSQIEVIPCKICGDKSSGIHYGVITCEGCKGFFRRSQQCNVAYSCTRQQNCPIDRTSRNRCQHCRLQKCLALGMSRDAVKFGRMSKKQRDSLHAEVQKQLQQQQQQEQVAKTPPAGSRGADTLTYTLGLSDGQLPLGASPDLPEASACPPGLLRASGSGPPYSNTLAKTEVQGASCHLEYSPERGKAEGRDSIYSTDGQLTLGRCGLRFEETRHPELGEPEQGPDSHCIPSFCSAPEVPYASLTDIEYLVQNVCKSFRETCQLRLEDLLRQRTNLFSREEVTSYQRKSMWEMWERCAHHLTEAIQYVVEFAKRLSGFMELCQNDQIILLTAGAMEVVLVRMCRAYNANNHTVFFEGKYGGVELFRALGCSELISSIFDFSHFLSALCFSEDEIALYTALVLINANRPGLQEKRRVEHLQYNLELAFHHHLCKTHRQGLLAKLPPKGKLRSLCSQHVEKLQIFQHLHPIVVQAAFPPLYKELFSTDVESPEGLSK
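Stable Schneider cell line, Gal4 DNA-binding domain fused to ROR gamma, UAS-luciferase. Cmpd 1 hr RT → CuSO4 700 uM final → 20 hr RT → luciferase reagent 10 min → luminescence.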
ELG1 DNA repair: ELG1-dependent DNA repair inhibition; HEK293T ELG1-luciferase reporter, luminescence, 16 h; DNA damage induced by 5-fluorouridine; Potency, µM (highest dose often 46.1 µM), inactives show at the highest dose activity change, negative = inhibition, hits mostly inhibitors; actives 2.3% (n = 330,000); AID 504467; note: potency is the fitted concentration of half-maximal effect; nearly all actives have a fitted effect of over 55% in size
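Quantitative HTS, concentration-response format. 2,000 cells/well co-treated with 5-fluorouridine and compound, 16 hr in 5% CO2 at 37 °C; ONE-Glo luminescence read after 30 min.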
Gal4-VP16 FLuc: counter-screen for ROR gamma inhibitors: Gal4-VP16 reporter. Drosophila S2 Gal4-VP16 UAS-luciferase, luminescence, 20 h. Potency, µM (series often up to 53.6 µM), without a hit: at the top dose activity, negative = inhibition, actives largely listed as inhibitors. actives 3.5% (n = 310,000);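 note: Gal4-VP16 expression switched on by copper sulfate through the metallothionein promoter; potency is the fitted concentration of half-maximal effect; nearly all actives have a fitted effect of over 50% in size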
DT40 TDP1 CPT: DT40-hTDP1 cell growth loss with CPT; chicken DT40 Tdp1-/-;hTDP1 cells + 20 nM CPT, ATP luminescence, 48 h; Potency, µM (titrated, usually from 46.2 µM), without a hit: at the highest dose activity change, negative = growth inhibition, usual class: inhibitors; actives 12% (n = 420,000); AID 686979; note: potency is the fitted concentration of half-maximal effect; nearly all actives have a fitted effect of over 55% in size
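Chicken DT40 Tdp1-/- cells complemented with human TDP1, 400 cells/well, exposed to compounds plus 20 nM camptothecin for at least 48 h at 37 C; viability read as ATP content by CellTiter-Glo luminescence.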
An asterisk follows results filed as active; [ ] = another dose, or the depositor's remark. In the library only some 21% were active in any assay of this set; here they are far more common. Unless noted, calls come from the whole dose curve; as a rule, active = well fitted curve in the direction sought with a large enough effect; inconclusive = small, poorly fitted or top-dose-only effect, or another doubt; inactive = no such curve, though single readings can be large; an effect the other way counts as inactive or inconclusive. % is set by controls: 0 for no effect and ±100 for the full control effect.

How did CCCCc1nn2c(=O)cc(COC(=O)COc3ccc(C)cc3)nc2s1 do in these assays?
DT40 TDP1 no CPT: 3%; DT40 TDP1 CPT: -14%

What do the screens show for `CCC(=O)N1N=C(c2cccs2)CC1c1ccco1` (stereo not given)?
DT40 TDP1 no CPT: inconclusive; IL-1B inflam inh: -13; RORgamma inh: 4%; ELG1 DNA repair: 0%; Gal4-VP16 FLuc: 17%; DT40 TDP1 CPT: -12%

Results for Cc1cc(C)c2c(n1)nn1c(C)c(CCC(=O)NCc3ccc(Cl)cc3)c(C)nc21 ?
DT40 TDP1 no CPT: inconclusive; DT40 TDP1 CPT: -26%

How did CCN(CC)C(=O)CSc1nc2ccccc2c(=O)n1CC1CCCCC1 do in these assays?
DT40 TDP1 no CPT: 16µM*; IL-1B inflam inh: -25; RORgamma inh: 11%; ELG1 DNA repair: inconclusive; Gal4-VP16 FLuc: -6%; DT40 TDP1 CPT: 23µM*

What do the screens show for `Cc1ccsc1CN(C(=O)c1ccc(Br)cc1)C1CCS(=O)(=O)C1` (stereo not given)?
DT40 TDP1 no CPT: -18%; DT40 TDP1 CPT: -19%

Results for COc1ccc(CN2C(=O)C(CC(=O)NCCc3ccccn3)CC(C(=O)N(C(C)C)C(C)C)=C2C)cc1 (stereo not given) ?
DT40 TDP1 no CPT: inconclusive; IL-1B inflam inh: 12; DT40 TDP1 CPT: inconclusive

How did Cc1cc(C(=O)Nc2nc(-c3ccccn3)cs2)ccc1[N+](=O)[O-] do in these assays?
DT40 TDP1 no CPT: 2.9µM*; IL-1B inflam inh: 107; RORgamma inh: 1.1µM*; ELG1 DNA repair: inconclusive; Gal4-VP16 FLuc: 2.8µM*; DT40 TDP1 CPT: 2.3µM*

How did CC(=O)N1c2ccc(S(=O)(=O)NCC3CCC(C(=O)NC4CCC(C)CC4)CC3)cc2CC1C (stereo not given) do in these assays?
DT40 TDP1 no CPT: -24%; IL-1B inflam inh: 31; RORgamma inh: 31%; ELG1 DNA repair: -21%; Gal4-VP16 FLuc: 1%; DT40 TDP1 CPT: inconclusive

Results for CCOC(=O)c1ccc(C(=O)OCC)c(NC(=S)Nc2ccc([N+](=O)[O-])cc2OC)c1 ?
DT40 TDP1 no CPT: inconclusive; IL-1B inflam inh: 25; RORgamma inh: 2.2µM*; ELG1 DNA repair: inconclusive; Gal4-VP16 FLuc: 2.8µM*; DT40 TDP1 CPT: -5%

How did CC(=O)N1CCN(C(=O)c2ccc(Cl)c(S(=O)(=O)N3CCc4ccccc43)c2)CC1 do in these assays?
DT40 TDP1 no CPT: inconclusive; IL-1B inflam inh: 27; ELG1 DNA repair: -11%; DT40 TDP1 CPT: -27%

Results for Cc1ccc(NC(=O)CN(C)C(=O)c2ccc3[nH]c4c(c3c2)CC(C)CC4)cc1 (stereo not given) ?
DT40 TDP1 no CPT: -37%; IL-1B inflam inh: -51*; ELG1 DNA repair: -1%; DT40 TDP1 CPT: inconclusive

How did COC(=O)Cn1c(C(=O)N2CCCC2)cc2c1C[C@H]1CN(C(=O)c3ccccc3)[C@@](Cc3ccccc3)(C(=O)OC)[C@@H]21 do in these assays?
RORgamma inh: 3%; Gal4-VP16 FLuc: 3%

What do the screens show for `Cc1cccc(C(=O)NCCN2CCCC2)c1`?
DT40 TDP1 no CPT: -21%; IL-1B inflam inh: -7; RORgamma inh: -20%; ELG1 DNA repair: inconclusive; Gal4-VP16 FLuc: -3%; DT40 TDP1 CPT: -5%

What do the screens show for `O=C(CCCCC(=O)Sc1ccccc1)Sc1ccccc1`?
DT40 TDP1 no CPT: inconclusive; IL-1B inflam inh: -96*; DT40 TDP1 CPT: inconclusive

Results for O=C(NC1CC1)c1ccc(Cn2c(SCc3cccc(F)c3)nc3cccnc32)cc1 ?
DT40 TDP1 no CPT: 8.2µM*; DT40 TDP1 CPT: inconclusive

How did C[C@H]1CN([C@@H](C)CO)S(=O)(=O)c2ccc(Br)cc2O[C@@H]1CN(C)C(=O)Cc1cccnc1 do in these assays?
DT40 TDP1 no CPT: 5%; IL-1B inflam inh: 11; DT40 TDP1 CPT: 16%

What do the screens show for `Cc1oc(-c2ccccc2Cl)nc1CSCC(=O)N1CCCC1`?
DT40 TDP1 no CPT: 13µM*; IL-1B inflam inh: -21; RORgamma inh: -23%; ELG1 DNA repair: 19%; Gal4-VP16 FLuc: 0%[0.365 µM]; DT40 TDP1 CPT: inconclusive

How did COc1ccccc1CNC(=O)COC(=O)c1ccc2c(=O)n3c(nc2c1)CCCCC3 do in these assays?
DT40 TDP1 no CPT: 7%; IL-1B inflam inh: -8; ELG1 DNA repair: inconclusive; DT40 TDP1 CPT: 1%

Results for CCOC(=O)c1c(-c2cc(OC)c(OC)c(OC)c2)csc1N ?
DT40 TDP1 no CPT: inconclusive; IL-1B inflam inh: 25; DT40 TDP1 CPT: 23µM*

What do the screens show for `COc1ccccc1NC(=O)c1ccc2c(c1)N(CC#N)C(=O)C(C)(C)O2`?
DT40 TDP1 no CPT: inconclusive; IL-1B inflam inh: 18; RORgamma inh: 35%; ELG1 DNA repair: 6%; Gal4-VP16 FLuc: inconclusive; DT40 TDP1 CPT: inconclusive

What do the screens show for `O=C(CN1C(=O)C(=O)N(C2CCCC2)C1=O)Nc1ccc(F)cc1F`?
DT40 TDP1 no CPT: -2%; IL-1B inflam inh: 30; ELG1 DNA repair: 13%; DT40 TDP1 CPT: 0%

What do the screens show for `O=C(CSc1nc2ccccc2s1)Nn1cnnc1`?
DT40 TDP1 no CPT: 7%; IL-1B inflam inh: 22; RORgamma inh: 7%; ELG1 DNA repair: inconclusive; Gal4-VP16 FLuc: -13%; DT40 TDP1 CPT: 18µM*

What do the screens show for `CCN(C(=O)C(C)Sc1ccc(S(=O)(=O)N2CCOCC2)cn1)c1ccccc1` (stereo not given)?
DT40 TDP1 no CPT: 18µM*; IL-1B inflam inh: -13; ELG1 DNA repair: -3%; DT40 TDP1 CPT: inconclusive

Results for CCOc1ccccc1NS(=O)(=O)c1c(-c2ccc(C)cc2)csc1C(=O)OC ?
DT40 TDP1 no CPT: 16µM*; DT40 TDP1 CPT: inconclusive

What do the screens show for `CCC(C)c1ccccc1NC(=O)COC(=O)c1ccc(N2CCCC2)c([N+](=O)[O-])c1` (stereo not given)?
DT40 TDP1 no CPT: inconclusive; IL-1B inflam inh: 19; RORgamma inh: -15%; ELG1 DNA repair: -25%; Gal4-VP16 FLuc: 1%; DT40 TDP1 CPT: 21µM*

How did Cc1ccc(S(=O)(=O)N2CCN(c3nc(-c4cncs4)nc4ccccc34)CC2)cc1 do in these assays?
DT40 TDP1 no CPT: 7.1µM*; DT40 TDP1 CPT: 10µM*

Bioassay records deposited in PubChem by National Center for Advancing Translational Sciences (NCATS).
